About 25 (2%) of roughly 1,300 compounds were called active. Not shown: some 9% with an inconclusive outcome. Calls follow the shape of the dose curve; as a rule, active = well fitted activation curve with a large enough effect; inconclusive = small, poorly fitted or top-dose-only effect; inactive = flat fitted curve, though single readings scatter. Only a selection was taken, and actives are over-represented in it overall.
biological target: Glucagon-like peptide 1 receptor (Homo sapiens) (UniProt P43220); assay: qHTS of GLP-1 Receptor Agonists: Hit Validation; settings: HEK293 GLP-1R, cAMP-response luciferase, 4-6 h; series mostly up to 46.1 µM; activation: at the top concentration; as to activation: % of control where 0% means no effect
Excerpt: The overall goal of this project was to develop a novel assay for discovering small molecule ligands for class B1 G protein-coupled receptors (GPCRs). Very few agonists (or inverse agonists) with generally weak activity for this entire group of physiologically important receptors are known to date. To establish proof-of-principle that this critical bottleneck can be overcome with a suitable screening approach, our studies focused on the class B1 receptor for glucagon-like peptide-1 (GLP-1R), a potential therapeutic target for diabetes and neurodegenerative disease. The assay was developed in a "mix and measure" format using a cell-based functional readout. Toward this goal, stably transfected HEK293 cell clones were established that co-express (i) a cAMP-responsive luciferase reporter gene, and (ii) GLP-1Rs that upon ligand interaction either stimulate (agonists) or inhibit (inverse agonists) luciferase activity. In different cell lines to be used for screening, expressed GLP-1Rs are specifically optimized for high sensitivity detection of either weak agonists (hypersensitive receptor) or inverse agonists (constitutively active receptor mutant). In addition, control cell lines were developed that express either the cAMP-responsive reporter gene without recombinant GLP-1Rs (enabling initial exclusion of GLP-1R independent effects of candidate probes), or the reporter gene together with wild type GLP-1Rs (for confirmation of probe activity at this receptor), or the reporter gene in combination with the constitutively active orphan receptor GPR119 (enabling initial exclusion of GLP-1R independent inhibitory effects of candidate inverse agonists). To that end, this assay was optimized for 1536-well format and screened against the MLSMR. NIH Molecular Libraries Probe Production Network [MLPCN] NIH Chemical Genomics Center [NCGC] Grant: NS064851 PI Name: Martin Beinborn, Tufts Medical Center
In a white solid 1536-well plate, 6 uL of cells are dispensed in DMEM without phenol red, 10% Nu serum, and 1% pen-strep medium. The plates are then incubated for 12 hours at 37 deg C at 5% CO2 before 23 nL of compounds are added. After a 4-6 hr incubation at37 deg C and 5% CO2, 3 uL of detection reagent are added and after a 12 min incubation at RT, a luminescent read is obtained on the ViewLux.
Potency is read from the fitted curve at half-maximal effect.

Sequence of Glucagon-like peptide 1 receptor (Homo sapiens) (P43220 whole entry, looked up): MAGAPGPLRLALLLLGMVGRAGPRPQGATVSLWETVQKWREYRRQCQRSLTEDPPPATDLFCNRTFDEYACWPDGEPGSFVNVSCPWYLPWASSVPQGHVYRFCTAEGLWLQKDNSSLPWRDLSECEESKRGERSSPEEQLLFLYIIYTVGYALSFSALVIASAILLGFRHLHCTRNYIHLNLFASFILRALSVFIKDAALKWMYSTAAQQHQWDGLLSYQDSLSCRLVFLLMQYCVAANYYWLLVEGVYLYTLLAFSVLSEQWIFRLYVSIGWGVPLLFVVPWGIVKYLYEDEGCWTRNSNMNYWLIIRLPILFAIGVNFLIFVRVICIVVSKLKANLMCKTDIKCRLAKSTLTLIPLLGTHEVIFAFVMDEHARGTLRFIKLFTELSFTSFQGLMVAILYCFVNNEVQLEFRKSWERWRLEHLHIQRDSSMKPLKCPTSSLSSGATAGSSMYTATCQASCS

Row | SMILES | Potency | activation
1 | COc1ccc(C(=O)c2cc([N+](=O)[O-])ccc2N2CCOCC2)cc1 |  | 9.91% (inactive)
2 | COc1cccc(OC)c1C(=O)Nc1ccc(C(=O)c2ccncc2)cc1 |  | -0.423% (inactive)
3 | O=C(Nc1ccccc1)OCc1cc(-c2ccccc2Cl)on1 |  | 4.56% (inactive)
4 | CN(C)c1ncnc2sc(-c3ccccc3)cc12 |  | 18.2% (inactive)
5 | COc1ccc(C2=Nn3c(nnc3-c3ccccc3)SC2)cc1OC |  | 19.1% (inactive)
6 | CC(OC(=O)c1ccc2ncsc2c1)C(=O)NC1CCCCC1C (stereo unspecified) |  | 2.27% (inactive)
7 | CCn1nc(NC(=O)c2cccnc2)c2cc3ccccc3nc21 | 20.6 µM (active) | 
8 | COc1cc2c(cc1OC)CN(C(=O)c1ccc(N3CCCC3)c([N+](=O)[O-])c1)CC2 |  | 4.86% (inactive)
9 | Cc1cc(C)nc(N2CCCC(C(=O)Nc3ccc4nc(C)c(C)nc4c3)C2)n1 (stereo unspecified) |  | 2.27% (inactive)
10 | OCCNc1nc(-c2ccccc2)c2cc(Cl)ccc2n1 |  | 15.5% (inactive)
11 | COCCNc1nc(Nc2ccccc2Cl)c2sccc2n1 |  | 7.08% (inactive)
12 | CC1Cc2cc(S(=O)(=O)N3CCCC(C(=O)N4CCCCC4)C3)ccc2N1C(=O)C1CC1 (stereo unspecified) |  | 10.9% (inactive)
13 | COC(=O)[C@@H]1CCCN1C(=O)c1cc(COc2cccc3cccnc23)on1 |  | -0.35% (inactive)
14 | C=CCn1c2ccccc2c(=O)c2cc(C#CC3(O)CCCCC3)ccc21 |  | 19.5% (inactive)
15 | OC(c1ccccc1)c1nc(-c2ccccc2)cs1 (stereo unspecified) |  | -0.205% (inactive)
16 | CC(=O)c1oc2ccccc2c1NC(=O)CN1CCCCC1 |  | 2.43% (inactive)
17 | N#Cc1c(-c2ccc(F)cc2)noc1N |  | -0.686% (inactive)
18 | COCc1cc(C)nc2sc(C(=O)OC(C)C)c(N)c12 |  | 6.32% (inactive)
19 | CC(=O)NC1(c2ccccc2)CCN(c2cc(C)nc(-c3ccccc3)n2)CC1 |  | 14.2% (inactive)
20 | COc1ccc([N+](=O)[O-])cc1NS(=O)(=O)c1cc(C(=O)N2CCN(C)CC2)ccc1OC |  | 2.19% (inactive)
21 | COCCCNC(=S)N/N=C/c1ccc2ccccc2c1 |  | 2.83% (inactive)
22 | COc1ccc(C2=Nn3c(nnc3-c3ccccc3OC)SC2)cc1OC | 5.8 µM (active) | 
23 | O=C(NC1CCCCCC1)C(=O)NC1CC1 |  | -0.58% (inactive)
24 | CCOC(=O)C1(C)CCCN(C(=O)c2cc(C)oc2C)C1 (stereo unspecified) |  | -0.718% (inactive)

Row | SMILES | Potency | activation
25 | CCOC(=O)c1c(NC(=O)Cc2ccccc2)sc2c1CCN(CC)C2 |  | 1.77% (inactive)
26 | COc1ccc(-c2nnc(OCc3nc4ccccc4n3C)c3ccccc23)cc1 |  | 18.7% (inactive)
27 | C=CCOc1ccc(CNc2nccs2)cc1OCC |  | 0.231% (inactive)
28 | O=C1CN(c2nc(-c3cccnc3)nc3sc4c(c23)CCCC4)CCN1 |  | 26.3% (inactive)
29 | COc1ccccc1N1CCN(C(=O)/C=C/c2ccco2)CC1 |  | 2.92% (inactive)
30 | CCOC(=O)c1nnn(-c2nonc2N)c1-c1cccs1 |  | -0.622% (inactive)
31 | COc1ccc(NC(=O)c2cccnc2)cc1OCC(C)C |  | 0.0143% (inactive)
32 | Oc1ccccc1/C=N/N1CCN(c2ccccn2)CC1 |  | -0.352% (inactive)
33 | CCOC(=O)c1c(NC2OC(=O)c3c2ccc(OC)c3OC)sc(C(=O)OC(C)(C)C)c1C (stereo unspecified) |  | 10.4% (inactive)
34 | NS(=O)(=O)c1cccc(NC(=O)Nc2ccccc2)c1 |  | -0.735% (inactive)
35 | CCCn1c2ccc(F)cc2c2nnc(SCCN3CCOCC3)nc21 |  | 10.9% (inactive)
36 | COc1ccc(Cn2c(SCC#N)nc3ccc(N4CCOCC4)cc3c2=O)cc1 |  | 19.6% (inactive)
37 | Cc1nc2cc(-c3cccc(F)c3)nn2c(N2CCN(C(=O)c3ccco3)CC2)c1C |  | 16.2% (inactive)
38 | COc1ccc(-c2nc(C#N)c(NC(C)c3ccccc3)o2)cc1OC (stereo unspecified) |  | 24.4% (inactive)
39 | COC(=O)CCSCC(=O)N1N=C(c2ccc(OC)cc2)CC1c1cccc(OC)c1OC (stereo unspecified) |  | 3.02% (inactive)
40 | COc1ccc(-c2cnc3c(NC=O)cc(-c4ccccc4OC)cn23)cc1OC | 8.2 µM (active) | 
41 | COc1ccc(-c2cc(C3CC3)nc(N)c2C#N)cc1 |  | 3.1% (inactive)
42 | COc1cc(SC)ccc1C(=O)Nc1ccccc1 |  | 2.97% (inactive)
43 | Cc1cc(C)n(-c2nnc3n2N=C(c2c[nH]c4ccccc24)CS3)n1 |  | 6.87% (inactive)
44 | COc1cc2c(cc1OC)CN(C(=O)c1ccc(S(=O)(=O)N(C)c3ccccc3)cc1)CC2 |  | 16.1% (inactive)
45 | CCOC(=O)/C(C#N)=C/Nc1cc(OC)ccc1OC |  | 2.12% (inactive)
46 | CCc1nc(SCCO)c2oc3ccccc3c2n1 |  | 3.96% (inactive)
47 | CCOCCCn1c(=NC(=O)c2cccnc2)c(C(=O)OCC)cc2c(=O)n3ccccc3nc21 |  | 1.76% (inactive)
48 | COc1ccc(C2CC(c3ccc(OC)c(OC)c3)=NN2C(=O)c2ccccc2)cc1 (stereo unspecified) |  | 28% (inactive)

Row | SMILES | Potency | activation
49 | COc1ccc(Cc2noc(-c3ccc(OC)c(OC)c3)n2)cc1OC |  | 7.14% (inactive)
50 | CCN(CC)c1nc(OC)nc(-n2nnc(C(C)=O)c2C)n1 |  | 0.606% (inactive)
51 | Cc1ccc(CNCCCSc2ncccn2)cc1 |  | 17.6% (inactive)
52 | COc1ccc(C2=Nn3c(nnc3-c3ccccn3)SC2)cc1OC |  | 29.2% (inactive)
53 | CC(=NNC(=S)Nc1ccc(C)cc1)c1ccccn1 |  | 24.4% (inactive)
54 | c1cc2c(cc1C1=Nn3c(nnc3C3CCCCC3)SC1)OCO2 |  | 18.3% (inactive)
55 | O=c1c2c3c(sc2nc(NCCO)n1Cc1ccco1)CCCCC3 |  | 6.54% (inactive)
56 | CCCOc1ccc2c(=O)c(-c3cc(C(=O)OC)oc3C)c(C)oc2c1 |  | 0.445% (inactive)
57 | CCOc1ccc(Oc2c(/C=N/NC(N)=O)c(C)nn2-c2ccccc2)cc1 |  | 16% (inactive)
58 | c1ccc(Cn2nnc3c(N4CCC5(CC4)OCCO5)ncnc32)cc1 |  | -0.288% (inactive)
59 | O=C(NCc1cccs1)c1cccc2c(-c3cccnc3)coc12 | 9.2 µM (active) | 
60 | COCCN(Cc1ccccc1)C(=O)c1cc(-c2ccc(OC)c(OC)c2)nc2ccccc12 |  | 23.1% (inactive)
61 | COc1ccc(NC(C)=O)cc1S(=O)(=O)Nc1ccc2c(c1)OCCO2 |  | -0.925% (inactive)
62 | CCN(CC)CC(=O)Nc1scc2c1c(=O)oc1ccccc12 | 8.2 µM (active) | 
63 | COc1ccccc1Nc1cc(C(=O)NCc2cccnc2)c2ccccc2n1 |  | 1.83% (inactive)
64 | COc1cccc(C(C)(O)c2nc(-c3ccc(OC)c(OC)c3)cs2)c1 (stereo unspecified) |  | 12% (inactive)
65 | CCOC(=O)c1sc2nc(OCc3cccnc3)cc(C)c2c1N |  | 9.79% (inactive)
66 | COc1ccc(C2=Nn3c(nnc3C3CCCCC3)SC2)cc1OC | 8.2 µM (active) | 
67 | COCCNc1nc(Nc2ccc(C)cc2C)c2sccc2n1 | 9.2 µM (active) | 
68 | N#C/C(=C\c1ccc(N2CCOCC2)c([N+](=O)[O-])c1)c1nc2ccccc2[nH]1 |  | 4.71% (inactive)
69 | Clc1ccccc1Nc1nc(NCC2CC2)nc2ccsc12 |  | 4.99% (inactive)
70 | CC(C)Cn1cnc2c(SCc3ccccc3F)nc(N)nc21 |  | 5.83% (inactive)
71 | COc1cc2c(cc1OC)C1=C(C#N)CCC(=NC(=O)c3ccc(Cl)cc3)N1CC2 |  | 14.6% (inactive)
